Drawing on PubChem BioAssay (NCATS), this text covers Potency for 13 compounds.

Holding throughout (assay): qHTS profiling for inhibitors of Plasmodium falciparum proliferation (AID 504749); further: nearly all actives have a fitted effect of over 60% in size
Common to all, as to conditions: P. falciparum in erythrocytes, SYBR Green DNA, 72 h; series mostly up to 12.8 µM

The subject of one test is AA1029. In short, it runs like this:
(§1)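 P. falciparum-infected erythrocytes (0.3% parasitemia, 2.5% hematocrit) incubated with compound 72 h at 37 C, 5% CO2. Parasite DNA detected by SYBR Green after lysis, overnight at room temperature; normalised to 0.29 uM artemisinin and DMSO.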

Another test relates to C2A. In a few lines: as §1
The subject of the next test is CP211. In a few lines: as §1
The next test deals with CP217. In short, it runs like this: as §1
The next test deals with CP237. In a few lines: as §1
Another test deals with CP252. In a few lines: as §1
A further test deals with CP269. In short, it runs like this:
as §1

For the next test, the system named is CP286. In a few lines:
as §1

A further test relates to CP291. In a few lines: as §1
Another test deals with CP305. In short, it runs like this:
as §1

A further test has as its system CP315. In short, it runs like this:
as §1

The next test concerns CP335. In a few lines: as §1
The subject of the next test is DFO2036. In short, it runs like this:
as §1

A further test deals with DIV30. In short, it runs like this: as §1
Another test has as its system ECU. In short, it runs like this:
as §1

For another test, the system named is HB3. In short, it runs like this:
as §1

The subject of a further test is P93_24. In a few lines: as §1
For another test, the system named is P94_40. In a few lines: as §1
In a further test the test system is PC26. In short, it runs like this: as §1
The test system of a further test is TAB165. In short, it runs like this:
as §1

Results filed as inconclusive are left out. Active and inactive are the calls of the source. The call rests on the fitted dose curve; in most records, active means well fitted inhibition curve with a large enough effect; inconclusive means small, poorly fitted or top-dose-only effect; inactive means flat fitted curve, though single readings scatter.
Potency means the concentration at half of the fitted maximal effect.

Take `CO/N=C(\C(=O)N[C@@H]1C(=O)N2C(C(=O)O)=C(COC(C)=O)CS[C@@H]12)c1csc(N)n1`: the Potency entry in the test on AA1029, with C2A, with CP211, with CP217, in the test on CP237 and in the test with CP252 was “inactive” throughout. The Potency entry in the test with CP269, in the test on CP286, with CP291, with CP305, in the test with CP315 and in the test with CP335 was “inactive” each time. Further, the Potency entry in the test on DFO2036, in the test with DIV30, in the test with ECU, in the test on HB3, in the test with P93_24 and in the test on P94_40 was “inactive” throughout. Also, the Potency entry in the test on PC26 and in the test on TAB165 was “inactive” in each case.
Take `CC[C@@]12CCCN3CCc4c(n(c5ccccc45)C(=O)C1)[C@H]32`: the Potency entry in the test on AA1029, in the test with C2A, in the test on CP211, with CP217, in the test on CP237 and in the test on CP252 was “inactive” throughout. Besides, the Potency entry in the test with CP269, with CP286, in the test on CP291, in the test on CP305, in the test with CP315 and in the test on CP335 was “inactive” throughout. Moreover, the Potency entry with DFO2036, in the test with DIV30, in the test with ECU, with HB3, with P93_24 and in the test on P94_40 was “inactive” throughout. Moreover, the Potency entry in the test with PC26 and with TAB165 was “inactive” throughout.
For the compound `CO[C@]1(NC(=O)CSCC#N)C(=O)N2C(C(=O)O)=C(CSc3nnnn3C)CS[C@H]21`, the Potency result in the test with AA1029, in the test on C2A, in the test on CP211, with CP217, with CP237 and in the test with CP252 was “inactive” each time. Besides, the Potency entry in the test with CP269, with CP286, in the test with CP291, with CP305, in the test with CP315 and in the test with CP335 was “inactive” in each case. Moreover, the Potency result with DFO2036, in the test on DIV30, in the test on ECU, in the test with HB3, with P93_24 and in the test on P94_40 was “inactive” throughout. In addition, the Potency result in the test with PC26 and in the test on TAB165 was “inactive” in each case.
For the compound `C[C@@H]1COc2c(N3CCN(C)CC3)c(F)cc3c(=O)c(C(=O)O)cn1c23`, the Potency entry in the test with AA1029, in the test with C2A, in the test on CP211, in the test on CP217, in the test with CP237 and with CP252 was “inactive” each time. Also, the Potency result in the test on CP269, in the test on CP286, in the test with CP291, in the test with CP305, in the test with CP315 and in the test on CP335 was “inactive” in each case. Further, the Potency result in the test with DFO2036, in the test on DIV30, with ECU, in the test with HB3, in the test with P93_24 and in the test on P94_40 was “inactive” each time. Besides, the Potency result in the test with PC26 and in the test with TAB165 was “inactive” throughout.
For the compound `C[C@@H](CCc1ccccc1)NC[C@H](O)c1ccc(O)c(C(N)=O)c1`, the Potency result with AA1029, in the test on C2A, in the test with CP211, in the test with CP217, with CP237 and with CP252 was “inactive” throughout. For the same compound, the Potency result in the test with CP269, in the test on CP286, with CP291, in the test on CP305, in the test with CP315 and in the test on CP335 was “inactive” throughout. Moreover, the Potency entry in the test on P93_24, in the test with P94_40, with PC26 and in the test on TAB165 was “inactive” throughout.
Turning to `CCCN[C@@H](C)C(=O)Nc1ccccc1C`, the Potency entry in the test with AA1029, with C2A, with CP211, in the test with CP217, in the test on CP237 and in the test with CP252 was “inactive” in each case. Moreover, the Potency result with CP269, in the test with CP286, in the test with CP291, in the test with CP305, with CP315 and in the test with CP335 was “inactive” throughout. For the same compound, the Potency entry in the test with DFO2036, with DIV30, in the test with ECU, in the test on HB3, with P93_24 and in the test on P94_40 was “inactive” each time. The Potency entry with PC26 and with TAB165 was “inactive” each time.
Take `C[C@@H]1c2cccc(O)c2C(O)=C2C(=O)[C@@]3(O)C(O)=C(C(N)=O)C(=O)[C@@H](N(C)C)[C@@H]3[C@@H](O)[C@@H]21`: the Potency entry in the test with CP211 and in the test with CP217 was “inactive” each time. Also, the Potency in the test on CP335 is 4260 nM (active).
As for `C[C@H](NCCc1ccc(O)cc1)[C@@H](O)c1ccc(O)cc1`, the Potency entry with AA1029, with C2A, in the test on CP211, in the test on CP217, with CP237 and with CP252 was “inactive” each time. The Potency entry in the test on CP269, with CP286, in the test with CP291, in the test with CP305, in the test with CP315 and with CP335 was “inactive” in each case. In addition, the Potency entry in the test with DFO2036, in the test on DIV30, in the test on ECU, with HB3, in the test with P93_24 and in the test with P94_40 was “inactive” each time. Besides, the Potency result in the test with PC26 and with TAB165 was “inactive” in each case.
Take `O=C(c1ccccc1)c1ccc2n1CC[C@H]2C(=O)O`: the Potency result in the test with AA1029, with C2A, with CP211, in the test on CP217, in the test with CP237 and with CP252 was “inactive” throughout. For the same compound, the Potency entry in the test on CP269, in the test on CP286, in the test on CP291, with CP305, with CP315 and with CP335 was “inactive” each time. Besides, the Potency result in the test on DFO2036, with DIV30, in the test with ECU, in the test with HB3, in the test on P93_24 and in the test on P94_40 was “inactive” in each case. Besides, the Potency entry in the test with PC26 and in the test on TAB165 was “inactive” in each case.
`CN(C)[C@@H]1C(=O)C(C(N)=O)=C(O)[C@]2(O)C(=O)C3=C(O)c4c(O)ccc(Cl)c4[C@H](O)[C@H]3C[C@@H]12`: the Potency result with C2A, in the test on CP211, with CP217, with CP252, in the test on CP269 and with CP291 was “inactive” throughout. For the same compound, the Potency entry with CP305, with CP315, in the test on DIV30, with P94_40 and with PC26 was “inactive” in each case.
With `CCn1cc(C(=O)O)c(=O)c2cc(F)c(N3CCN[C@@H](C)C3)c(F)c21`, the Potency result in the test on AA1029, with C2A, in the test with CP211, in the test on CP217, in the test on CP237 and in the test with CP252 was “inactive” in each case. Also, the Potency entry with CP269, with CP315, in the test on DFO2036, with DIV30, in the test with ECU and in the test with HB3 was “inactive” throughout. The Potency result in the test on P93_24, with P94_40, with PC26 and with TAB165 was “inactive” throughout.
As to `NC(=O)c1cc[n+](CC2=C(C(=O)O)N3C(=O)[C@@H](NC(=O)[C@H](c4ccccc4)S(=O)(=O)[O-])[C@@H]3SC2)cc1`, the Potency was 1410 nM (active) in the test with CP237; 1610 nM (active) with CP269; 1780 nM (active) in the test with CP286; 2560 nM (active) in the test on CP305; 1610 nM (active) with CP335; 1780 nM (active) in the test on DFO2036. Besides, the Potency was 2280 nM (active) in the test on DIV30; 2000 nM (active) in the test with ECU; 891 nM (active) with HB3; 1260 nM (active) in the test on P93_24; 1260 nM (active) with P94_40; 1810 nM (active) in the test on PC26. Further, in the test on TAB165, the Potency is 1000 nM (active).
Turning to `CC(C)NC[C@H](O)c1cc(O)cc(O)c1`, the Potency entry in the test with AA1029, in the test with C2A, in the test on CP211, in the test on CP217, in the test with CP237 and with CP252 was “inactive” throughout. For the same compound, the Potency entry in the test on CP269, with CP286, with CP291, in the test with CP305, in the test with CP315 and in the test with CP335 was “inactive” in each case. Besides, the Potency entry in the test on DFO2036, with DIV30, with ECU, in the test on HB3, with P93_24 and with P94_40 was “inactive” each time. Further, the Potency result in the test on PC26 and in the test on TAB165 was “inactive” throughout.
